Compound activity (PubChem)
ELG1 DNA repair = qHTS screen for small molecules that inhibit ELG1-dependent DNA repair in human embryonic kidney (HEK293T) cells expressing luciferase-tagged ELG1. 330,000 tested, 2.3% active. Potency, µM (series often up to 46.1 µM), actives largely listed as inhibitors. HEK293T ELG1-luciferase reporter, luminescence, 16 h; DNA damage induced by 5-fluorouridine; further: nearly all actives have a fitted effect of over 55% in size
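HEK293T cells expressing luciferase-tagged ELG1 (2,000/well) received 5-Fluorouridine plus compound or DMSO for 16 hr at 37 °C. Luciferase was read by ONE-Glo luminescence after 30 min at room temperature.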
Gal4-VP16 FLuc = VP16 counterscreen qHTS for inhibitors of ROR gamma transcriptional activity. Drosophila S2 Gal4-VP16 UAS-luciferase, luminescence, 20 h. 310,000 tested, 3.5% active. Potency, µM (doses to about 53.6 µM), actives largely listed as inhibitors;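 further: Gal4-VP16 expression switched on by copper sulfate through the metallothionein promoter; nearly all actives have a fitted effect of over 50% in size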
RORgamma inh = qHTS for inhibitors of ROR gamma transcriptional activity | Nuclear receptor ROR-gamma (Mus musculus), P51450 | Drosophila S2 Gal4-RORgamma UAS-luciferase reporter, 20 h | Potency, µM (highest dose often 53.6 µM), hits mostly inhibitors | 310,000 tested, 5.4% active | AID 2551, 2010; further: nearly all actives have a fitted effect of over 60% in size
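In this cell-based reporter format, copper sulfate (700 uM final) drives Gal4–ROR gamma fusion expression from a metallothionein promoter in Drosophila Schneider cells; compounds preincubated 1 hr, reporter read after 20 hr at ambient temperature.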
TSHR antagonist = Antagonists of the Thyroid Stimulating Hormone Receptor: HTS campaign; Thyrotropin receptor (Homo sapiens), P16473; TSHR-expressing cells, TSH-stimulated cAMP HTRF, 2 h; hits give low values; activity change, negative = inhibition, % at 11.5 µM; 330,000 tested, 0.2% active;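 active means activity change below a set negative limit, meaning inhibition stronger than a set level, cut at about -70% in these data; inconclusive means activity change between two set negative limits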
Target sequence (P16473 whole entry, looked up): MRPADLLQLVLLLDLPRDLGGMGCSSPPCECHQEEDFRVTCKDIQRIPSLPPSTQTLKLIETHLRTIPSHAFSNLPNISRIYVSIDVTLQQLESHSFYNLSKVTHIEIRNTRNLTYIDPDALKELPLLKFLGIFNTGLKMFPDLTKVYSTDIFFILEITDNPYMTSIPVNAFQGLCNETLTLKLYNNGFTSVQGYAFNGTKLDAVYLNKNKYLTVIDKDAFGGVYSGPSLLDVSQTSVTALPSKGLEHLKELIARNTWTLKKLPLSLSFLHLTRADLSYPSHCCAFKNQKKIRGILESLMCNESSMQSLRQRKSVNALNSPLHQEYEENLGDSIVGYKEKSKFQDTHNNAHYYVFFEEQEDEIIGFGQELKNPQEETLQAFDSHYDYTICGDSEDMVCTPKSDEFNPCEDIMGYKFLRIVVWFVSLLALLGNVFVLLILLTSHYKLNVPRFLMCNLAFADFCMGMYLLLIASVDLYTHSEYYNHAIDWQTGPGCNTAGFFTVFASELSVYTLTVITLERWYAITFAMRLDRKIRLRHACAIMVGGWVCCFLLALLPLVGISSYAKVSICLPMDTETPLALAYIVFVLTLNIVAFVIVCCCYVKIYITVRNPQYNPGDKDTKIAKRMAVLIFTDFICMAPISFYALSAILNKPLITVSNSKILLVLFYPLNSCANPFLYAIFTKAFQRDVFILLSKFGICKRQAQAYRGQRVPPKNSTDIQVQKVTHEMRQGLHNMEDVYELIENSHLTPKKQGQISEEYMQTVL
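TSHR-expressing cells were treated with compounds, then stimulated with TSH at EC80 (4nM final) for 2 hours at 37 deg C. Cellular cAMP was measured by HTRF competition between lysate cAMP and cAMP-d2 for a cryptate-labelled anti-cAMP antibody.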
Coupling enz = qHTS Assay for Inhibitors of Fructose-1,6-bisphosphate Aldolase from Giardia Lamblia: Coupling assay counterscreen; coupling enzyme system counterscreen, AmpLite Red fluorescence; 290,000 tested, 0.67% active; activity change, negative = inhibition, % at 58.2 µM, hits read low; in the data active means activity change below about -30%
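Compounds tested against the coupling enzymes alone at 57.5 uM final; readout was AmpLite Red fluorescence (525/598 nm) after 20 min at RT.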
ELG1 FLuc counter = qHTS screen for small molecules that inhibit ELG1-dependent DNA repair: Hit Confirmation in Cell-Based Luciferin Assay. shares compounds with ELG1 DNA repair. cell-free firefly luciferase luminescence counter-screen, ViewLux. Potency, µM (highest dose often 46.1 µM), hits mostly inhibitors. 350 tested, 3% active
ELG1 Luc conf = HTS assay for small molecules that inhibit ELG1-dependent DNA repair in human embryonic kidney (HEK293T) cells expressing luciferase-tagged ELG1: Hit Confirmation; 670 tested, 68% active; HEK293T ELG1-luciferase levels, luminescence; cells co-treated with 5-fluorouridine; shares compounds with ELG1 DNA repair; AID 624248, 2012; Potency, µM (titrated, usually from 46.1 µM), usual class: inhibitors; further: nearly all actives have a fitted effect of over 55% in size
ELG1-Luc MMS = MMS-stimulated human ELG1 repair inhibition, confirmed | Potency, µM (highest dose often 46.1 µM), most hits filed as inhibitors | shares compounds with ELG1 DNA repair | HEK293T luciferase-tagged ELG1 level, MMS stimulated | 670 tested, 53% active | AID 624249; further: nearly all actives have a fitted effect of over 60% in size
ELG1 5-FU = qHTS screen for small molecules that inhibit ELG1-dependent DNA repair: Hit Confirmation with 5FU Viability. Potency, µM (series often up to 46.1 µM), actives largely listed as cytotoxic. 670 tested, under 10 active. shares compounds with ELG1 DNA repair. cell viability with 5-FU, ELG1-dependent repair. AID 624250, 2012;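 further: ELG1-luc HEK293T cells cotreated with 5-fluorouridine at 10 µM final; viability measured 16 h after compound addition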
ELG1 MMS viab = qHTS screen for small molecules that inhibit ELG1-dependent DNA repair: Hit Confirmation with MMS Viability | Potency, µM (titrated, usually from 46.1 µM), most hits filed as cytotoxic | Cell viability with MMS, ELG1-dependent DNA repair | 670 tested, 33% active | shares compounds with ELG1 DNA repair;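 further: ELG1-luc HEK293T cells co-treated with 10 µM MMS; viability read 16 h after compound addition; nearly all actives have a fitted effect of over 60% in size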
ELG1 unstim viab = qHTS screen for small molecules that inhibit ELG1-dependent DNA repair: Hit Confirmation with Unstimulated Viability Assay | Potency, µM (doses to about 45.9 µM), most hits filed as cytotoxic | 900 tested, 8% active | shares compounds with ELG1 DNA repair | cell viability counter-screen, unstimulated, luminescence;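 further: compound exposure lasted 16 hours before reading; nearly all actives have a fitted effect of over 55% in size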
FLuc biochem = qHTS screen for small molecules that inhibit ELG1-dependent DNA repair: Hit Confirmation in Biochemical Luciferin Assay; shares compounds with ELG1 DNA repair; 350 tested, 10% active; Potency, µM (doses to about 57.5 µM), hits mostly inhibitors; purified firefly luciferase, luminescence counter-screen
A number is an active result; 0 = inactive; ? = inconclusive; - = no result given; [ ] = remark or other dose. Hits are enriched below; roughly 8% of the tested compounds scored in any of these assays. Unless noted, the call rests on the fitted dose curve; in most records, active means well fitted curve in the direction sought with a large enough effect; inconclusive means small, poorly fitted or top-dose-only effect, or another doubt; inactive means no such curve, though single readings can be large; an effect the other way counts as inactive or inconclusive.

SMILES | ELG1 DNA repair | Gal4-VP16 FLuc | RORgamma inh | TSHR antagonist | Coupling enz | ELG1 Luc conf | ELG1-Luc MMS | ELG1 5-FU | ELG1 MMS viab | ELG1 unstim viab | others
Cc1ccc(C)c(N2CCN(C(=O)CCc3nc(-c4cccc(Cl)c4)no3)CC2)c1 | ? | - | - | 0 | - | - | - | - | - | 0
COc1cc2cc(C)c(SCC(=O)N3CCOCC3)nc2cc1OC | 0 | 0 | 0 | 0 | 0 | - | - | - | - | 0 | ELG1 FLuc counter=0;FLuc biochem=0
O=C(N/N=C\c1ccc(CNS(=O)(=O)c2ccccc2)o1)C(=O)Nc1ccc(F)cc1 | 0 | 0 | ? | 0 | 0 | - | - | - | - | -
Clc1ccccc1C1=Nn2c(nnc2-c2ccncc2)SC1 | 4.61µM | 0 | 0 | 0 | 0 | 3.15µM | 6.29µM | 0 | 0 | 0 | ELG1 FLuc counter=?;FLuc biochem=0
Cc1ccc(S(=O)(=O)N2CCN(C(=O)CNC(=O)c3sc4ccccc4c3Cl)CC2)cc1 | 0 | - | - | 0 | - | - | - | - | - | -
COc1ccc(-n2c(C)c(C(C)=O)c3cc(O)ccc32)cc1 | 0.82µM | 0[0.365 µM] | ? | 0 | 0 | 0.889µM | ? | 0 | ? | 0 | ELG1 FLuc counter=?;FLuc biochem=0
CC1CCN(C(=O)c2[nH]cnc2C(=O)N2CCN(c3ccccc3)CC2)CC1 | 0 | - | - | 0 | - | - | - | - | - | -
COc1ccc2sc3c(=O)[nH]c4ccccc4c3c2c1 | 0.82µM | 0 | 0 | 0 | 0 | 1.99µM | 1.58µM | 0 | 0 | 0 | ELG1 FLuc counter=0;FLuc biochem=0
CC(C)C(=O)N1CCC2(CC1)Oc1ccc(Cl)cc1C(=O)C21CC(c2ccc(Cl)cc2)=NO1 (stereo unspecified) | 2.59µM | 0 | 0 | 0 | 0 | 9.96µM | 0 | ? | 0 | ?
COc1ccc(/C=C2\Oc3ccccc3C2=O)cc1 | ? | - | - | 0 | - | - | - | - | - | 0
CC(C)c1nc2sc3c(NCc4ccco4)ncnc3c2c2c1COC(C)(C)C2 | ? | 0 | 0 | 0 | 0 | 11.2µM | 0 | ? | 0 | ? | ELG1 FLuc counter=0;FLuc biochem=0
CCOC(=O)c1c(C)[nH]c(C)c1S(=O)(=O)NCc1ccccc1C | 0 | 0 | 0 | 0 | 0 | - | - | - | - | -
Cc1c(C(C)C)c(=O)n(-c2ccc(S(=O)(=O)NCc3ccccc3)cc2)n1C | 1.46µM | 7.94µM | ? | 0 | 0 | ? | 1.25µM | 0 | 1.25µM | ?
COc1ccc(-c2cc(C(F)F)n3ncc(C(=O)Nc4cccc(S(=O)(=O)N5CCOCC5)c4)c3n2)cc1 | 3.66µM | 0 | 0 | 0 | 0 | ? | 0 | 0 | 0 | 0
Cc1c(C(C)C)c(=O)n(-c2ccc(S(=O)(=O)NC3CCCCC3)cc2)n1C | 2.06µM | 11.2µM | ? | 0 | 0 | ? | 2.23µM | 0 | 2.5µM | ?
CCOc1ccc(C(C(=O)NCC2CCCO2)N(C(=O)c2snc(C(N)=O)c2N)c2ccc3c(c2)OCCO3)cc1 (stereo unspecified) | 3.26µM | 0 | ? | 0 | 0 | 1.25µM | 0 | ? | 0 | 0
COC(=O)N[C@H](C[N+](=O)[O-])C(C)(C)C | - | 0 | 0 | - | 0 | - | - | - | - | -
COc1ccc(NC(=S)NCc2ccc(Cl)cc2)c(OC)c1 | 0 | ? | 0[1.91 µM] | 0 | 0 | - | - | - | - | -
COc1cc2nc(NCC3CCCO3)n3nc(-c4cccnc4)nc3c2cc1OC (stereo unspecified) | 2.31µM | 0 | 0 | 0 | 0 | 3.97µM | 17.7µM | ? | 0 | 0
COc1ccc(-c2noc(CCCCC(=O)N3CCN(c4cc(C)ccc4C)CC3)n2)cc1 | ? | - | - | 0 | - | ? | 1.25µM | 0 | 1.12µM | 14.1µM
C[C@@H](N)C1CCC(C(=O)Nc2ccncc2)CC1 (stereo partly specified) | - | 0 | 0 | 0 | 0 | - | - | - | - | -
CC(=O)NCc1ccc(S(=O)(=O)N2CCCN(C)CC2)cc1 | 0 | 0 | 0 | 0 | 0 | - | - | - | - | -
CCN(CC(=O)Nc1cc(Cl)ccc1C)C(=O)COc1cccc2c1OC(C)(C)C2 | 0 | 0 | 0 | 0 | 0 | - | - | - | - | -
CCOCCOC(=O)c1[nH]c2c(c1C)C(=O)CC(c1cc(OC)c(OC)c(OC)c1)C2 (stereo unspecified) | 4.11µM | ? | ? | 0 | 0 | 9.96µM | 6.28µM | 0 | ? | ?
C[C@@H]1CCN=C(N)S1 | - | 0 | 0 | - | 0 | - | - | - | - | -
SMILES | ELG1 DNA repair | Gal4-VP16 FLuc | RORgamma inh | TSHR antagonist | Coupling enz | ELG1 Luc conf | ELG1-Luc MMS | ELG1 5-FU | ELG1 MMS viab | ELG1 unstim viab | others
O=C(NCc1cccs1)C1CCCN(C(=O)Nc2ccccc2)C1 (stereo unspecified) | ? | 0 | 0 | 0 | 0 | - | - | - | - | -
Cc1ccc(NCC(=O)Nc2cccc(F)c2)cc1S(=O)(=O)N1CCCCCC1 | 0 | ? | ? | 0 | - | - | - | - | - | -
COc1ccc(C(=O)c2ccccc2)c2c(O)ccc(C(=O)c3ccccc3)c12 | ? | 0 | 0 | ? | 0 | 4.99µM | 1.58µM | 0 | 2.23µM | ?
CC1CCCCN1c1ncnc(N)c1[N+](=O)[O-] (stereo unspecified) | 3.26µM | 0 | 0 | 0 | 0 | 7.05µM | 14.1µM | 0 | ? | 0
CN(C)S(=O)(=O)c1ccc(Cl)c(NC(=O)C2CCN(S(=O)(=O)c3cccs3)CC2)c1 | ? | - | - | 0 | - | - | - | - | - | -
CCCCc1nc(N2CCOCC2)c(C#N)c2c1COC(C)(C)C2 | ? | 0 | 0 | 0 | 0 | - | - | - | - | -
CC(C)(C)C(=O)Nc1nnc(-c2ccccc2)c(-c2ccccc2)n1 | 0 | 0 | 0 | 0 | 0 | - | - | - | - | -
